For some assays here: Potency and affinity values are given separately.
What was measured:
Parameters in all cases: scale not given: direction of the effect not stated beside the values
[1] = target: Protein translocase subunit SecA (Escherichia coli (strain K12)) (UniProt P10408); test: Assay to Identify E. coli SecA ATPase Inhibitors; type: functional; conditions: 30 µM
[2] = target: T1, Ubiquitin-activating enzyme e1, putative (Leishmania donovani (strain BPK282A1)) (UniProt E9BSI1); test: Leishmania donovani Ubiquitin Activating Enzyme (LdE1); type: functional; conditions: 30 µM
T1 sequence (whole entry): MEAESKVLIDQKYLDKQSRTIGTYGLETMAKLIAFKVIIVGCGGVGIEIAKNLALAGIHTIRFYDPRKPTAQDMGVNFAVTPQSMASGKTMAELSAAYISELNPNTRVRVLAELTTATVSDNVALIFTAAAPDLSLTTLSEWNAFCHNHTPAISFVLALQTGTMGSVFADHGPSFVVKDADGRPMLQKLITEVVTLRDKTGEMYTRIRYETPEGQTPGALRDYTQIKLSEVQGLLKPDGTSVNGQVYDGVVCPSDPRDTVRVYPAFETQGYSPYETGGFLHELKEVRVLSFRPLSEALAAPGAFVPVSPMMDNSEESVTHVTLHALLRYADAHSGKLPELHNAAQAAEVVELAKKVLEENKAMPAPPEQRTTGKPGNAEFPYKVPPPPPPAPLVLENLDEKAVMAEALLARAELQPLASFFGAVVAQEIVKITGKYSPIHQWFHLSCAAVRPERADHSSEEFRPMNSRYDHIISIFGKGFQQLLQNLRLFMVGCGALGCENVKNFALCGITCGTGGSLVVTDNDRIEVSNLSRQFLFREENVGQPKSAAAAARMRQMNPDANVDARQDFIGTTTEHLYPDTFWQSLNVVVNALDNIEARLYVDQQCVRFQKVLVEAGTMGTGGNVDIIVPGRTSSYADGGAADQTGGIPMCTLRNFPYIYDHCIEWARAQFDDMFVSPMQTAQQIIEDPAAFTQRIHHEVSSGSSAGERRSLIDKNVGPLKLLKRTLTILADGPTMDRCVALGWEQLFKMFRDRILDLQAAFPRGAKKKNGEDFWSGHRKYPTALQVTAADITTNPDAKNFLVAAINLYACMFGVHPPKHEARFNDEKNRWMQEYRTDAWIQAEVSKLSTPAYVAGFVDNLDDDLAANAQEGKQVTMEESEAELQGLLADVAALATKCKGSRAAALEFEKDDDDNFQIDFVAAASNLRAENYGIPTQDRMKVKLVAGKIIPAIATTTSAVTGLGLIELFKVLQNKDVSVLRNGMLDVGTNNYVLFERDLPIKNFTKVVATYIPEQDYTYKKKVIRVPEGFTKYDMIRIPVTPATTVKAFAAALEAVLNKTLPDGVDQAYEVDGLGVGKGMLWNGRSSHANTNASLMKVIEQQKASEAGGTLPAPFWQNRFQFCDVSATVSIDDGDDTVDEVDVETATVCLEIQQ

[3] = target: AMP-activated protein kinase, AMPK (Homo sapiens) (UniProt P54646+O43741+P54619+Q9UGJ0+Q9Y478+Q13131+Q9UGI9); test: AMP-dependent Kinase enzyme assay. An in vitro enzyme assay that detects ADP turnover that is directly proportional to AMPK activity. This uses naive AMPK that is activated during the assay with MK-8722; type: functional; conditions: 30 µM
[4] = target: Sialic acid-binding Ig-like lectin 9 (Homo sapiens) (UniProt Q9Y336); test: Hs-Siglec9 ALPHAscreen SOP 20170721; conditions: 10 µM
Sequence of Sialic acid-binding Ig-like lectin 9 (Homo sapiens) (Q9Y336 whole entry): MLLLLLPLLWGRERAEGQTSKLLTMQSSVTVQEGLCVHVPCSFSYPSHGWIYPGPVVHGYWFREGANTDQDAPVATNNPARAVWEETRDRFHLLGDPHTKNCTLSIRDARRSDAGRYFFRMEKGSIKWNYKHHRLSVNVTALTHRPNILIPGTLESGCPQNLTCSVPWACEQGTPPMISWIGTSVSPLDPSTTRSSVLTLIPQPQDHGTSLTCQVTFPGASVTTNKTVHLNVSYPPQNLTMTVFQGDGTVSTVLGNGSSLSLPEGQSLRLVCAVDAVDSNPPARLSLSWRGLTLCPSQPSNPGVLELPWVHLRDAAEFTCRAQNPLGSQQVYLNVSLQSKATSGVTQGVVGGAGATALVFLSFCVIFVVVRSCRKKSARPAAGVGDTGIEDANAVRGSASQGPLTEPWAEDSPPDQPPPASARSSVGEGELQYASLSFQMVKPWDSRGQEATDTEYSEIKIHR

Trypanosoma cruzi = test: Trypanosoma cruzi phosphomannomutase and mannose-1-phosphate guanylyltransferase assay; type: functional; conditions: 10 µM
[5] = target: T2, Arginase-2, mitochondrial (Homo sapiens) (UniProt P78540); test: in vitro enzyme assay to detect the production of urea directly proportional to the activity of Arginase II; type: functional; conditions: 33.3 µM; also: in the data most compounds retested in dose-response had high values
T2 sequence (whole entry): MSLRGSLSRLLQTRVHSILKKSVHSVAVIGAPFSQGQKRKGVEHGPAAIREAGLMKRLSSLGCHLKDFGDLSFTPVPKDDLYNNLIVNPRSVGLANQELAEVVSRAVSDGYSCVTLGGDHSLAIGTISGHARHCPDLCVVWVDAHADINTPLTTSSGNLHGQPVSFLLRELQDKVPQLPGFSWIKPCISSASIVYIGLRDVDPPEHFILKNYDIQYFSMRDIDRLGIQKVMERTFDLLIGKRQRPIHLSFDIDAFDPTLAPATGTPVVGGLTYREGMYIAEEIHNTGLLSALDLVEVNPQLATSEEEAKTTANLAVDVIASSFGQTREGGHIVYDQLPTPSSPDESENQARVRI

[6] = target: T3, Proteasome subunit beta (Trypanosoma cruzi) (UniProt O96673); test: Trypanosoma cruzi proteasome chymotrypsin-like activity (TcProtChymo) assay.; also: in the data most compounds retested in dose-response had high values; type: functional; conditions: 9.37 µM
T3 sequence (whole entry): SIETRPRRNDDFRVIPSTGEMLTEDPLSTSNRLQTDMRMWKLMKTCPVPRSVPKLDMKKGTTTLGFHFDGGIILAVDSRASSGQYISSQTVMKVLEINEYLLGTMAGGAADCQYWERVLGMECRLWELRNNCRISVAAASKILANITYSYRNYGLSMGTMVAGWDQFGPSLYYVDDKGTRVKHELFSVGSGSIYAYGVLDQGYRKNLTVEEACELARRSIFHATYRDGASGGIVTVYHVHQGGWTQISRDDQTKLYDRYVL

Homo sapiens = organism: Homo sapiens; test: To identify inhibition of the IFN signalling (Jak-Stat) pathway via expression of an eGFP reporter gene under the control of an IFN-stimulated response element (ISRE) containing MxA promoter.; type: functional; conditions: 30 µM
[7] = target: T4, Tyrosyl-tRNA synthetase, putative (Trypanosoma cruzi (strain CL Brener)) (UniProt Q4DSP6); test: Trypanosoma cruzi tyrosyl tRNA synthetase (TcYRS) _High Tyrosine SOP; type: functional; conditions: 30 µM; also: in the data most compounds retested in dose-response had high values
T4 sequence (whole entry): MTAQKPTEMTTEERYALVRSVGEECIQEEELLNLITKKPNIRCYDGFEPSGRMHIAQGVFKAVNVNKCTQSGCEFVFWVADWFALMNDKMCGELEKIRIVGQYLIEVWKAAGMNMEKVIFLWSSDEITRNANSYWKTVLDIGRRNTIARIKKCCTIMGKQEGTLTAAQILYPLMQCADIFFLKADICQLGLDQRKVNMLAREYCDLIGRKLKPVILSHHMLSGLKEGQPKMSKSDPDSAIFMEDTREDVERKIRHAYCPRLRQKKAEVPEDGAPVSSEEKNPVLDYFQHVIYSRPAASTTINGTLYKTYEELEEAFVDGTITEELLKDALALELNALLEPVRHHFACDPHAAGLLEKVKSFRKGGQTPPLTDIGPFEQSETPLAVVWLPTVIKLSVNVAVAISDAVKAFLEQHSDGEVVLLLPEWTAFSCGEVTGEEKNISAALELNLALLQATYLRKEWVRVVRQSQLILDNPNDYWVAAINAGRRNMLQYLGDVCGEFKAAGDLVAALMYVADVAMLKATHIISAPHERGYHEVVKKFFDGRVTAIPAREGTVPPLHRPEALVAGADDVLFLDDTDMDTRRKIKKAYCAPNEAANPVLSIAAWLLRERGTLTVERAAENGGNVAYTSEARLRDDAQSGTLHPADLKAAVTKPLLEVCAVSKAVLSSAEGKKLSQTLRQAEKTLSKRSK

[8] = target: T4, Tyrosyl-tRNA synthetase, putative (Trypanosoma cruzi (strain CL Brener)); test: Trypanosoma cruzi tyrosyl tRNA synthetase (TcYRS) SOP; type: functional; conditions: 30 µM
[9] = target: Chromo domain-containing protein 1 (Saccharomyces cerevisiae (strain ATCC 204508 / S288c) (Baker's yeast)) (UniProt P32657); test: ScCHD-1 Enzyme Inhibition Assay; type: functional; conditions: 30 µM; also: in the data most compounds retested in dose-response had high values
Sequence of Chromo domain-containing protein 1 (Saccharomyces cerevisiae (strain ATCC 204508 / S288c) (Baker's yeast)) (P32657 whole entry, the tested form may be a part): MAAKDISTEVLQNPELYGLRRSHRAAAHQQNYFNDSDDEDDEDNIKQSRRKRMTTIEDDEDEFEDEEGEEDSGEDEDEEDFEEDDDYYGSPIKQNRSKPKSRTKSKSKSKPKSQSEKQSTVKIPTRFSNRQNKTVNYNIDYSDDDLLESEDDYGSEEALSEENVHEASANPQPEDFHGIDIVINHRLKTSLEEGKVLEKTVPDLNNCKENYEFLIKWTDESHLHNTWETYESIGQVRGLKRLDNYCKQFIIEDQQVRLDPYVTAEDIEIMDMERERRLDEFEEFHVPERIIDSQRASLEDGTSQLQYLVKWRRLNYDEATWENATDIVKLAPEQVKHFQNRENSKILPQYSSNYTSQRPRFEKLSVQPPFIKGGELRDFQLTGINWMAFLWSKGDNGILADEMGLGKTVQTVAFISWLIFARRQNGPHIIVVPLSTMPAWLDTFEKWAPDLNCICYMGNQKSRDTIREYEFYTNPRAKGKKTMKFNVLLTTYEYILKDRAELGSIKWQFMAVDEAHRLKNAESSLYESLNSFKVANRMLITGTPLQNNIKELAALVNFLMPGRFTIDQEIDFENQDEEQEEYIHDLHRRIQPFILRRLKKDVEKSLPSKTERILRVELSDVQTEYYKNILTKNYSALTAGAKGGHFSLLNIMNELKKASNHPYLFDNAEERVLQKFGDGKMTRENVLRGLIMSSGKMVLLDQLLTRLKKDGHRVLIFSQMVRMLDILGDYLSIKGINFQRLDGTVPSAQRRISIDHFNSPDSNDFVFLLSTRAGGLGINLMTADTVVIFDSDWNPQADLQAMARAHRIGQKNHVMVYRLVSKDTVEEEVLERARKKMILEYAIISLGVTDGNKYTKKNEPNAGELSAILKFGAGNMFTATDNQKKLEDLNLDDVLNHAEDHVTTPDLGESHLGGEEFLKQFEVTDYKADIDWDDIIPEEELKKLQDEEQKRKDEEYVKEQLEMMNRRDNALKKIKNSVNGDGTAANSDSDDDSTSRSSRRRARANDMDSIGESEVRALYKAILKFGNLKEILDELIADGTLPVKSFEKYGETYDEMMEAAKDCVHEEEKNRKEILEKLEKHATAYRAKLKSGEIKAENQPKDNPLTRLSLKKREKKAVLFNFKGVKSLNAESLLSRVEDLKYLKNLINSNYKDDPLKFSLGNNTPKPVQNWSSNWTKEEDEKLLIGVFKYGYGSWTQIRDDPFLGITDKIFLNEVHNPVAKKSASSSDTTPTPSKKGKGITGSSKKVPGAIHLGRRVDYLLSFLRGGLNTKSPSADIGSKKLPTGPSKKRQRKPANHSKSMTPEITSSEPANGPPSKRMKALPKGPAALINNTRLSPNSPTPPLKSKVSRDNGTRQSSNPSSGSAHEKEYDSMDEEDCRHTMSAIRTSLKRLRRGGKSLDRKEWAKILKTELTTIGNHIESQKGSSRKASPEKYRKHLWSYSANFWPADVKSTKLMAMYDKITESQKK

Sequence of Protein translocase subunit SecA (Escherichia coli (strain K12)) (P10408 whole entry): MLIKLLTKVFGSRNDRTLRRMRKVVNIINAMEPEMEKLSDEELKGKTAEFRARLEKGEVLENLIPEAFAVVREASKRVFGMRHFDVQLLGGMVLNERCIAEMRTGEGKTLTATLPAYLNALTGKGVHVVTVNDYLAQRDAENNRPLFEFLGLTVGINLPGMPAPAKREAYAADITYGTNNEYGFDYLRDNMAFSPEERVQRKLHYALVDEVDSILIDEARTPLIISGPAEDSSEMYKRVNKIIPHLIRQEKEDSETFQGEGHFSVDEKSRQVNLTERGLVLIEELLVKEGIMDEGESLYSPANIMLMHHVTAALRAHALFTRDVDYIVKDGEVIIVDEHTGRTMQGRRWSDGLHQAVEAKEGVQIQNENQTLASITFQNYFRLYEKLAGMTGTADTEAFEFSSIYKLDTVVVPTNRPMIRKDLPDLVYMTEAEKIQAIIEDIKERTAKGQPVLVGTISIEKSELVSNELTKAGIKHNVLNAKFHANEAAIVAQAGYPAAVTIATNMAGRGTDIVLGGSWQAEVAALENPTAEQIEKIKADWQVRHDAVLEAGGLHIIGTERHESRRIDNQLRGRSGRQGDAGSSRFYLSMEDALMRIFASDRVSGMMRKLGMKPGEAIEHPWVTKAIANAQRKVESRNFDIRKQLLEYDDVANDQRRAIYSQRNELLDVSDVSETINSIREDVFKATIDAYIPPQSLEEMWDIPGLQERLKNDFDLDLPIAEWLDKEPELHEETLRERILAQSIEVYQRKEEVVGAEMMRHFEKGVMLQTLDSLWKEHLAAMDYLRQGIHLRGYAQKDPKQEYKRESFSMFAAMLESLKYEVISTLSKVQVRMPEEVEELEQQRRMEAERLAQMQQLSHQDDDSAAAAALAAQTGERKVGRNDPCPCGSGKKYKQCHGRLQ

SMILES	Percent Effect [1] [%]	Percent Effect [2] [%]	Percent Effect [3] [%]	Percent Effect [4] [%]	Percent Effect (Trypanosoma cruzi) [%]	Percent Effect [5] [%]	Percent Effect [6] [%]	Percent Effect (Homo sapiens) [%]	Percent Effect [7] [%]	Percent Effect [8] [%]	Percent Effect [9] [%]
Cc1[nH]ccc1C(=O)N1CCC(c2nnc(Cn3ccnc3)n2C)CC1	-1.99	8.22	-2.31	4.71	-4.56	-4.79	15.3	22.3	6.25	16.1	0.967
CN1CCOC(CNCc2coc(-c3ccccc3)n2)C1 (configuration not stated)	0.225	12.7	-7.36	-10.7	-5.57	7.22	8.6	24.4	6.4	13.9	-5.22
COc1cccc(CN2CCN(C(=O)CN3CCOCC3)CC2)n1	0.629	-10.5	-3.06	3.57	4.76	3.6	4.99	7.19	2.46	6.17	2.89
COCCC(=O)N1CCN(CCN(C)C)c2ncccc2C1	-3.66	5.2	4.52	2.96	-0.492	-2.76	9.48	0.361	4.3	8.64	-1.22
c1ncn(CC2CCCCN2Cc2noc(C3CC3)n2)n1 (configuration not stated)	-0.132	15.8	0.834	1.81	-1.69	-1.92	16.4	6.6	3.43	21.9	-12.9
O=C(c1cccc(CN2CCCC2)c1)N1CCCC(n2cncn2)C1 (configuration not stated)	-4.8	21.6	-12.1	-3.07	-0.849	-10	16.2	23.3	6.4	16.1	-2.99
N#Cc1ccc(OCCNc2cccc(C(=O)N3CCOCC3)c2)cc1	-3.6	15.6	-1.62	14.6	6.98	-8.28	17.1	16.8	2.15	13.6	0.249
Cc1csc([C@@H]2C[C@@H]3CCN(C(=O)c4ccnnc4)C[C@H]3O2)n1	0.296	2.6	5.97	6.2	-0.296	-0.645	-0.174	12.4	6.35	8.97	-1.14
CCOCC(=O)N1C[C@@H]2COC[C@H](c3nc(C)no3)[C@@H]2C1	-1.23	-5.41	5.84	-1.1	0.586	2.5	9.21	1.97	-15.8	-1.22	-2.33
Cc1cc(=O)n2ncnc2n1CC(O)c1ccccc1Cl (configuration not stated)	-0.278	7.89	6.81	-5.31	-6.52	-8.28	18.1	-6.46	3.19	7.79	-2.48
O=C([C@H]1COC[C@H]2CN(Cc3ccco3)C[C@H]21)N1CCCO1	-7.92	18.7	-1.75	0.139	4.63	-47.9	4.62	-0.652	6.25	15	-6.91
COc1ncccc1NC(=O)NCC(O)c1ccc(F)cc1F (configuration not stated)	-1.59	-6.33	2.46	1.59	-3.79	5.38	20.6	15.3	2.08	5.06	-13.8
CC(NC(=O)COc1nc(C(C)(C)C)no1)c1ccco1 (configuration not stated)	-6.83	2.7	5.6	2.63	4.25	2.86	3.45	-3.88	4.76	9.76	-1.56
Cn1ccnc1CN1CCCCC1Cn1cccn1 (configuration not stated)	-4.99	3.8	0.666	3.72	0.718	0.215	-1.03	4.51	6.25	10.1	-20.8
CCOCCN1CCN(Cc2nnc(C3CC3)o2)CC1CC (configuration not stated)	-2.67	11	-18	17.7	8.03	18.6	1.95	2.56	2.15	7.5	-5.28
CC1(C)CC(N2Cc3nc(N4CCOCC4)ncc3C2=O)CC(C)(C)N1	-6.55	2.6	1.41	1.23	-9.93	2.76	10.8	13.3	0	-1.24	-0.541
Cc1ccn(-c2ccccc2NCc2ncc[nH]2)n1	-7.12	8.22	-9.03	-1.61	0.783	3.18	9.41	-4.65	4.3	10	-3.33
Cc1nc(C2CCCN(C(=O)c3cc(Cl)c[nH]3)C2)no1 (configuration not stated)	-5.67	12.7	-0.617	10.9	3.87	-6.46	1.88	-5.6	5.42	13.9	-7.78
O=C(NCCN1CCCCC1)c1nc2ccccc2c(=O)[nH]1	4.74	9.33	-7.18	-5.32	-8.05	-13.6	13.7	-0.00779	0	10.3	-9.94
Cc1cc(C)n(CC2CCCN2C(=O)c2cc[nH]n2)n1 (configuration not stated)	-7.68	16.5	-4.09	-3.12	0.923	0.215	8.58	-2.4	7.29	17.7	-34.4
O=C(c1ccc(F)c(F)c1)N1CCCC(Nc2ccc(F)cc2)C1 (configuration not stated)	-2.99	-2.7	-4.26	1.48	6.56	-2.86	2.59	19.7	6.88	7.32	-2.35
Cc1nc(CN2CCOC(CN(C)c3cccnn3)C2)cs1 (configuration not stated)	0.938	0	-2.69	-0.951	4.8	1.47	5.74	10.8	2.86	2.35	0.286
